Test [1] concerns the target Lysosomal acid glucosylceramidase (Homo sapiens) (UniProt P04062). Briefly: Glucocerebrosidase-p2 (AID 348; in the data active = potency below about 10 µM; note: potency is the fitted concentration of half-maximal effect). Particulars: purified GBA, blue fluorogenic substrate, 40 min. In outline: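 Normal human glucocerebrosidase (0.2 nM) with blue fluorogenic substrate (80 uM final) in citrate/phosphate pH 5.9 with 10mM sodium taurocholate, 0.01% tween-20; 40 min RT, NaOH/glycine stop; fluorescence Ex 365/Em 440; AC50 from a titration from 0.6 nM upwards.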

A short description of test [2]: AP1 Signaling Pathway (AID 357).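 Note: ME-180 reporter cells stimulated with EGF at its EC50 level; % is set by controls: 0 for no effect and ±100 for the full control effect.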 The conditions noted are these: ME-180 AP-1-bla reporter, EGF-induced, beta-lactamase ratio, 5 h; at 7.69 µM (top of the series) unless noted. A digest of the protocol:
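A ratiometric CCF4 readout (405 nm excitation; 460 and 530 nm emission) quantified AP-1-driven beta-lactamase in ME-180 cells after 5 h with compound and EC50 EGF; AC50 values were derived for activators and inhibitors.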

Test [3] addresses Cytochrome P450 1A2 (Homo sapiens) (UniProt P05177). Briefly: p450-cyp1a2 (AID 410; calls by dose curve; note: potency is the fitted concentration of half-maximal effect). The conditions noted are these: recombinant CYP1A2, luciferin-ME demethylation, luminescence; series mostly up to 57 µM. A digest of the protocol: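 O-Demethylation of luciferin 6' methyl ether by human CYP1A2 is monitored as luciferase luminescence. Substrate sits at Km (100uM); enzyme is 20nM. Values are scaled to 57 uM furafylline as maximal inhibition.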

The nature of test [4]: NFAT Signaling Pathway (AID 444).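 Note: carbachol stimulus at about its EC50 of 1 µM final; % is set by controls: 0 for no effect and ±100 for the full control effect.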 Particulars: Jurkat NFAT-bla M1, carbachol, beta-lactamase ratio, 5 h; at 7.69 µM (top of the series) unless noted. In outline:
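Jurkat cells with NFAT-driven β-lactamase reporter and co-expressed M1 receptor, stimulated with carbachol (final 1 uM, ~EC50), compound titration, 5 h at 37 °C. CCF4 loaded 1 h at RT; 460/530 nm ratio gave %activity and AC50.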

Test [5] in a line: Stat Signaling Pathway (AID 446).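 Note: ME-180 cervical cancer cells given 40 pM IL-6 alongside compound; SIE-controlled beta-lactamase reporter measured as 460/530 nm FRET emission ratio; % is set by controls: 0 for no effect and ±100 for the full control effect.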 Particulars: ME-180 (cervical carcinoma) SIE beta-lactamase reporter, IL-6 stimulated, 5 h; at 7.69 µM (top of the series) unless noted. In outline: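 Emission at 460 and 530 nm (excitation 405 nm) reports SIE-controlled beta-lactamase in ME-180 cells. Cells received compound with 40 pM IL-6 for 5 hrs at 37 C; data scaled between 300 pM IL-6 and 125 nM JAK-inhibitor controls.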

Test [6] concerns the target Glucocorticoid receptor (Homo sapiens) (UniProt P04150). Put plainly: GR-EFC Redistribution (AID 451; calls by dose curve; note: potency is the fitted concentration of half-maximal effect). Particulars: CHO-K1 GR-EFC translocation, beta-gal luminescence, 2 h. In outline: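 CHO-K1 cells expressing nuclear EA and GR-ED fragments of b-gal; compounds titrated up to 46 uM final, 2 h at 37 C. GR nuclear translocation read as complemented b-gal luminescence after 1 h RT detection.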

Test [7] concerns the target 3',5'-cyclic-AMP phosphodiesterase 4B (Homo sapiens) (UniProt Q07343). Briefly: qHTS Assay for Inhibitors of PDE-IV (AID 607; active = well fitted activation curve with a large enough effect in the main read-out, with a control signal flat, not every such curve was filed as active; note: % of control where 0% means no effect). The conditions noted are these: HEK293 ACTOne CNG channel cells, membrane potential fluorescence; series mostly up to 22.9 µM. In outline: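 The readout is membrane depolarisation from a cAMP-sensing CNG channel, detected with a potential dye at ex 535/em 590. Cells were HEK293-derived (endogenous PDE-IV) at 1000 cells/well, titrated up to 22.9 uM final.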
(In qHTS, concentration-response curves come from the screen itself.)

Test [8] addresses Cytochrome P450 3A4 (Homo sapiens) (UniProt P08684). Briefly: qHTS Assay for Inhibitors and Substrates of Cytochrome P450 3A4 (AID 884; active = well fitted curve in the direction sought with a large enough effect; an effect the other way counts as inactive or inconclusive; note: nearly all actives have a fitted effect of over 50% in size; note: potency is the fitted concentration of half-maximal effect). Particulars: recombinant CYP3A4, Luciferin-PPXE luminescence; series mostly up to 57.1 µM. A digest of the protocol:
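Luminescent readout of luciferin produced by CYP3A4 (20 nM) dealkylation of Luciferin-PPXE, 25 uM (its KM). NADPH-driven reaction ran 60 min at RT after 10 min compound preincubation; data scaled to 57 uM ketoconazole as 100% inhibition.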

Test [9] in a line: qHTS Assay for Lipid Storage Modulators (AID 1519; calls by dose curve). The conditions noted are these: Drosophila S3 cells, BODIPY lipid droplet/cell ratio, laser cytometry, cells loaded with oleic acid; for activity change, negative = inhibition: at 57.5 µM (top of the series). In outline:
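Cells seeded at 5,000 per well were treated with compounds over a concentration series and loaded with oleic acid (400 uM, as added). Lipid droplet fluorescence (488 nm excitation, 500-530 nm channel) was read by laser-scanning cytometry and normalized to 20 uM Triacsin C.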

A short description of test [10]: Primary qHTS for small molecule stabilizers of the endoplasmic reticulum resident proteome: Secreted ER Calcium Modulated Protein (SERCaMP) assay (AID 1508630; active = well fitted curve in the direction sought with a large enough effect; an effect the other way counts as inactive or inconclusive; note: % is set by controls: 0 for no effect and ±100 for the full control effect). The conditions noted are these: SH-SY5Y GLuc-SERCaMP (Gaussia luciferase released on ER calcium loss) secretion, thapsigargin, luminescence; series mostly up to 38.4 µM. A digest of the protocol: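 The SH-SY5Y reporter protocol was run at 3 concentrations up to 38.3 uM (primary) or 11 concentrations (follow-up): 16 h compound, 100 nM thapsigargin for 4 h, then extracellular luciferase luminescence.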

For test [11], the target named is Cytochrome P450 2D6 (Homo sapiens) (UniProt P10635). Put plainly: qHTS Assay for Inhibitors and Substrates of Cytochrome P450 2D6 (AID 891; active = well fitted curve in the direction sought with a large enough effect; an effect the other way counts as inactive or inconclusive; note: potency is the fitted concentration of half-maximal effect; nearly all actives have a fitted effect of over 60% in size). Particulars: recombinant CYP2D6, luciferin-ME EGE luminescence; series mostly up to 57.1 µM. In outline:
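Luminescent read-out of luciferin formed by 5 nM human CYP2D6 demethylating 30 uM Luciferin-ME EGE (Km level) over 60 min at room temperature after NADPH regeneration addition. Data normalized to full inhibition by 1.43 uM quinidine.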

Test [12] addresses Glucocorticoid receptor (Homo sapiens) (UniProt P04150). Put plainly: GR-GFP Redistribution (AID 450;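 active = compounds whose dose series gives a full or clear partial fitted curve of increased nuclear translocation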; note: potency is the fitted concentration of half-maximal effect). Particulars: U2OS GR-GFP nuclear translocation, laser cytometry, 2 h.
Test [13] deals with Mitogen-activated protein kinase 10 (Mus musculus) (UniProt Q61831). Put plainly: JNK3 AlphaScreen Assay (AID 530). The conditions noted are these: JNK3 lysate, c-Jun phosphorylation; series mostly up to 57.1 µM. A digest of the protocol:
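Activity was read by AlphaScreen after JNK3-containing HepG2 lysate (cytokine pre-activated) phosphorylated biotinylated GST-cJun with 10 uM ATP at room temperature. Phospho-Ser73 cJun antibody with Protein-A acceptor beads provided detection.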
For orientation: Alpha assays give light when donor and acceptor beads are brought close together.

For test [14], the target named is Cytochrome P450 2C9 (Homo sapiens) (UniProt P11712). Briefly: qHTS Assay for Inhibitors and Substrates of Cytochrome P450 2C9 (AID 883; active = well fitted curve in the direction sought with a large enough effect; an effect the other way counts as inactive or inconclusive; note: % is set by controls: 0 for no effect and ±100 for the full control effect; nearly all actives have a fitted effect of over 60% in size). Particulars: recombinant CYP2C9, luciferin-H luminescence, 60 min; series mostly up to 57.1 µM. A digest of the protocol: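 Signal: luciferase luminescence reporting luciferin produced by CYP2C9. Conditions: 10nM enzyme, Luciferin-H 100uM at KM, 25mM KPO4, 37C, 60 min NADPH-driven reaction. Reference: 57uM sulphaphenazole as 100% inhibition.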
Cytochrome P450 2C9 (Homo sapiens), sequence (P11712 whole entry, looked up): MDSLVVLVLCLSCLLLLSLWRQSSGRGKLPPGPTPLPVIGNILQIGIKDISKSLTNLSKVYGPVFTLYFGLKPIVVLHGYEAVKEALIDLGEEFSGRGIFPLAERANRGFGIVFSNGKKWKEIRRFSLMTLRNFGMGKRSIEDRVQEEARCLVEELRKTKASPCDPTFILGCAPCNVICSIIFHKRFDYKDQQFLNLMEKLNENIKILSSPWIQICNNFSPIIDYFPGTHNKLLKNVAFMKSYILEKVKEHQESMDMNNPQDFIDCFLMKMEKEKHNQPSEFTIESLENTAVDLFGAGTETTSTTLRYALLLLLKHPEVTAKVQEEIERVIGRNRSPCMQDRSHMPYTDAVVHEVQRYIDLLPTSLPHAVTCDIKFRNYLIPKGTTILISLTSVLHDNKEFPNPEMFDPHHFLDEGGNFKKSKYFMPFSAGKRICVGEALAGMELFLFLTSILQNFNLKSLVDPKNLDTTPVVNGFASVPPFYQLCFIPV

Test [15] concerns the target Cytochrome P450 3A4 (Homo sapiens) (UniProt P08684). Briefly: qHTS Assay for Activators of Cytochrome P450 3A4 (AID 885; active = well fitted curve in the direction sought with a large enough effect; an effect the other way counts as inactive or inconclusive; note: nearly all actives have a fitted effect of over 65% in size). Particulars: recombinant CYP3A4, Luciferin-PPXE luminescence, 60 min; series mostly up to 57.1 µM. In outline:
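Activators are scored by enhanced luminescence from CYP3A4 conversion of luciferin-PPXE (25uM, equal to KM) to luciferin, after 60 min at RT with an NADPH-regenerating system.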

In test [16] the target is Cytochrome P450 2C19 (Homo sapiens) (UniProt P33261). Put plainly: qHTS Assay for Inhibitors and Substrates of Cytochrome P450 2C19 (AID 899; active = well fitted curve in the direction sought with a large enough effect; an effect the other way counts as inactive or inconclusive; note: potency is the fitted concentration of half-maximal effect; nearly all actives have a fitted effect of over 60% in size). Particulars: recombinant CYP2C19, luciferin-H EGE luminescence; series mostly up to 57.1 µM. In outline:
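Signal comes from luciferase acting on luciferin released by CYP2C19-mediated hydroxylation of Luciferin-H EGE, 10uM (KM). Assay mix: 5nM enzyme, 50mM KPO4; 60 min at 37C with NADPH regeneration. Data normalized against 57uM ketoconazole.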

Setting [17] is: measured here: cell count channel max response.
The mark [18] stands for this setting: measured here: lipid channel max response.

Records with an inconclusive call do not appear. Activity calls are given as the source filed them. Unless noted, calls come from the whole dose curve; as a rule, active = well fitted curve in either direction with a large enough effect (not every such curve was filed as active); inconclusive = small, poorly fitted or top-dose-only effect, or another doubt; inactive = flat fitted curve, though single readings scatter.

3',5'-cyclic-AMP phosphodiesterase 4B (Homo sapiens), sequence (Q07343 whole entry, looked up): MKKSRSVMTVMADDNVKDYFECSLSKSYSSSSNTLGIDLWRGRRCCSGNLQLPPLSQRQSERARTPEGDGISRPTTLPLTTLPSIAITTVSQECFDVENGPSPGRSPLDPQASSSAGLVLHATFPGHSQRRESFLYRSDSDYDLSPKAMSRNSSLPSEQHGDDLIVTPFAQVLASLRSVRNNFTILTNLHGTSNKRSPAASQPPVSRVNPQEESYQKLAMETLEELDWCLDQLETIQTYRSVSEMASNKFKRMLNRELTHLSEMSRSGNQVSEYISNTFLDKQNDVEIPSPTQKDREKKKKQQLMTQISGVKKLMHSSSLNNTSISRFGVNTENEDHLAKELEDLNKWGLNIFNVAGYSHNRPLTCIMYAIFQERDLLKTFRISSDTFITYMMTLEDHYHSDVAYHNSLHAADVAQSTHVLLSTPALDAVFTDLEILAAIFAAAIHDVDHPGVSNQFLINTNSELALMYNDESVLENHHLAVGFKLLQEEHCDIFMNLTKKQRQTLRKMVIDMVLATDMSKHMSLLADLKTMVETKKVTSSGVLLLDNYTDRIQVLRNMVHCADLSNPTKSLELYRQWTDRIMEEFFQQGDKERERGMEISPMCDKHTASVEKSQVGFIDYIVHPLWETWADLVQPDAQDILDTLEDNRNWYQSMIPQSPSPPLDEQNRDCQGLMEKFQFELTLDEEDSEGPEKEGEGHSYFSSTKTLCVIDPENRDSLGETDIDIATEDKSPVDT
Cytochrome P450 3A4 (Homo sapiens), sequence (P08684 whole entry, looked up): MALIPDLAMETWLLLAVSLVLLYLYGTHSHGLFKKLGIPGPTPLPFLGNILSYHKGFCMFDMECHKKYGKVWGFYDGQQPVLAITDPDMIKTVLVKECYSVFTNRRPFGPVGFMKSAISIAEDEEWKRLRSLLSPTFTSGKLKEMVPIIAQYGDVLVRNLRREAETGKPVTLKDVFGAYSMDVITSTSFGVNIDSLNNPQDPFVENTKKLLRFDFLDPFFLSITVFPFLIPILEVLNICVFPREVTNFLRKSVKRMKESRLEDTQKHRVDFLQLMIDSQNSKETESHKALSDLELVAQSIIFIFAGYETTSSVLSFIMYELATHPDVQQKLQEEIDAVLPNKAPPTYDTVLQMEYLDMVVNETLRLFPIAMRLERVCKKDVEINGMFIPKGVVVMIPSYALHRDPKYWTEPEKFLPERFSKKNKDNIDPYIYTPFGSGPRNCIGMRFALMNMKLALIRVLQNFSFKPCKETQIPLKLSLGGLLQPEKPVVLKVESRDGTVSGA
Glucocorticoid receptor (Homo sapiens), sequence (P04150 whole entry, looked up, the tested form may be a part): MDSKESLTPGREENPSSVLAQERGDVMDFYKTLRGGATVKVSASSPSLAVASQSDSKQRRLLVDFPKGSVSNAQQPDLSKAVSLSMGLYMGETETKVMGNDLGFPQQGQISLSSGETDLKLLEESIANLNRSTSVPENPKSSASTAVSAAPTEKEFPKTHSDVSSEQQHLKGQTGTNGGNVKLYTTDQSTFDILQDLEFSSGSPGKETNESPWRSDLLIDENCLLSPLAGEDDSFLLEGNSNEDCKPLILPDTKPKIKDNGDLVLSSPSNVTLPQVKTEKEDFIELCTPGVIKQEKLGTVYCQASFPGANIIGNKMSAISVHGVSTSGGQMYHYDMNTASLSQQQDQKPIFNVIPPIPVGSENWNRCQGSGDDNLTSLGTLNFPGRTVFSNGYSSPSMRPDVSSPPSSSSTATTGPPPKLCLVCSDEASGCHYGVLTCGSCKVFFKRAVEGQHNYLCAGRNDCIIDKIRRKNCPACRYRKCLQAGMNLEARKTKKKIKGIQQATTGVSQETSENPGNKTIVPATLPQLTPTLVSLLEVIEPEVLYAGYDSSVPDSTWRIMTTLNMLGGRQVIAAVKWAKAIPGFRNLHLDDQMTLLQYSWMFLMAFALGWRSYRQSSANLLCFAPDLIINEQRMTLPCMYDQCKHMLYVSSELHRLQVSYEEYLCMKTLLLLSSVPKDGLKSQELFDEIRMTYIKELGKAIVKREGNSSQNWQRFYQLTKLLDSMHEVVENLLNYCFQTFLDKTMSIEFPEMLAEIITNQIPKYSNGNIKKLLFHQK
Cytochrome P450 1A2 (Homo sapiens), sequence (P05177 whole entry, looked up): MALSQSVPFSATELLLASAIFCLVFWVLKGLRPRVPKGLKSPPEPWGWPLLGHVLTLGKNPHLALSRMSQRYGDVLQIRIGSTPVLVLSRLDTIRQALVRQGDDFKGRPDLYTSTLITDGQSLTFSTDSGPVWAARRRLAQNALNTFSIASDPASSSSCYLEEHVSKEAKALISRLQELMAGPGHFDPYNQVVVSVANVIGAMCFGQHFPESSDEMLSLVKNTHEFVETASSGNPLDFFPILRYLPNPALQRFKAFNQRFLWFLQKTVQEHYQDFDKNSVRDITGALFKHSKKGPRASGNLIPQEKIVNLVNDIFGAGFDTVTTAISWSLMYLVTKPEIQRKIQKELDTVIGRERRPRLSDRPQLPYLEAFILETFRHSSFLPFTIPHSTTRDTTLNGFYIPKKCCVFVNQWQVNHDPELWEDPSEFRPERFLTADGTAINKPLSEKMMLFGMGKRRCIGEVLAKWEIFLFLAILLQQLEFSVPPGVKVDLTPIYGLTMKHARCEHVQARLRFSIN
Lysosomal acid glucosylceramidase (Homo sapiens), sequence (P04062 whole entry, looked up): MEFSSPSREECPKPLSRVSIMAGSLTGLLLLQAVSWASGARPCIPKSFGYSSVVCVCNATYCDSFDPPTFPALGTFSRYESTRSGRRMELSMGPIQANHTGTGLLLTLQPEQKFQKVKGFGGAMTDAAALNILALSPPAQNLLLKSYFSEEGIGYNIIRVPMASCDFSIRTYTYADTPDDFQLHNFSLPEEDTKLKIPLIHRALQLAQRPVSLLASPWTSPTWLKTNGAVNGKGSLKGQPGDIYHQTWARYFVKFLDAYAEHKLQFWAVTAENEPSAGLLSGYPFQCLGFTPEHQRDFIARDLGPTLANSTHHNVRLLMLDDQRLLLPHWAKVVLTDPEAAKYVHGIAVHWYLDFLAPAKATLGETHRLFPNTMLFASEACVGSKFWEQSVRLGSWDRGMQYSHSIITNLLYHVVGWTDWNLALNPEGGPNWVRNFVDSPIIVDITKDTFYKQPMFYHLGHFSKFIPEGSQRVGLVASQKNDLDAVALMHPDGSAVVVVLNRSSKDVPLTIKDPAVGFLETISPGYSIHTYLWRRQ
Cytochrome P450 2C19 (Homo sapiens), sequence (P33261 whole entry, looked up): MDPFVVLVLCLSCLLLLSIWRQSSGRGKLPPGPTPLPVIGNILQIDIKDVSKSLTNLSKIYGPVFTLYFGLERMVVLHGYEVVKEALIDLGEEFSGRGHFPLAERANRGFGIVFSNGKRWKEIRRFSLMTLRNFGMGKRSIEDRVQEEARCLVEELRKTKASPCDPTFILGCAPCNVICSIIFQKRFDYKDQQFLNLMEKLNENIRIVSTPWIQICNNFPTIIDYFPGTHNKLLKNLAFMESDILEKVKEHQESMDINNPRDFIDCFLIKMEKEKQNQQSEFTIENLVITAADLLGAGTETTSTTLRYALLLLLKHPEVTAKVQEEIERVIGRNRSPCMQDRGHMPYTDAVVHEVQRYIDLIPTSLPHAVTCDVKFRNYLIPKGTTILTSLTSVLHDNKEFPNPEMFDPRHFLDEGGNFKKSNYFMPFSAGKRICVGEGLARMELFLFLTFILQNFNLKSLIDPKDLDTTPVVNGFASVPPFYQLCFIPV
Cytochrome P450 2D6 (Homo sapiens), sequence (P10635 whole entry, looked up): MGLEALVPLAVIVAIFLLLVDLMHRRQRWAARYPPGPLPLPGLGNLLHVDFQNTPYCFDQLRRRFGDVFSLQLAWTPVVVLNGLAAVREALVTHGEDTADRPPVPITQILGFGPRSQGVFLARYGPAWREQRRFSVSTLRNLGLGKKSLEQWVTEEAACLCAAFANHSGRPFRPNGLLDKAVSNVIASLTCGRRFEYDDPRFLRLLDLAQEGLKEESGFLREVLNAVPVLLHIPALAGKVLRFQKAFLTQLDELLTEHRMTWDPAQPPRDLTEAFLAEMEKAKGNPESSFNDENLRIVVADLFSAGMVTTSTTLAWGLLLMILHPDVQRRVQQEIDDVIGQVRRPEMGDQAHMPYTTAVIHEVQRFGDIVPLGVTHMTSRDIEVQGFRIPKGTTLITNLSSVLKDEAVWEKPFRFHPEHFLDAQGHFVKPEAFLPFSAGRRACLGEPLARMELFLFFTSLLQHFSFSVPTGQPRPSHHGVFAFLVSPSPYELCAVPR

For `N#Cc1cccc(NC(=O)N2CCC3(CC2)CCN(C(=O)c2ccco2)CC3)c1`, the Potency in [1] is > 11.4 µM (inactive); in test [6], > 46 µM (inactive). In addition, the activity change, negative = inhibition in test [2] is -7.83% (inactive); in test [4], -8.92% (inactive); in test [9], 6.33% (inactive). For the same compound, the Potency result in [3], in [7], in test [8] and in test [10] was “inactive” each time. For the same compound, in test [5], the activity, negative = inhibition is 4.51% (inactive). In addition, the max response is 10.3% in test [9] (setting [17]) and 18.9% in test [9] (setting [18]).

Take `O=C(c1ccncc1)N1CCC2(CC1)CCN(c1cccc(-c3ccccc3)c1)CC2`: the Potency in test [1] is > 11.4 µM (inactive); in [3], 20 µM (active); in test [6], > 46 µM (inactive); in test [11], 7.94 µM (active). In addition, the results for the activity change, negative = inhibition in test [2], in [4] and in test [9] were -1.52% (inactive), 4.67% (inactive) and 1.19% (inactive), respectively. Also, the activity, negative = inhibition in [5] is -12.5% (inactive). For the same compound, the Potency result in [7] and in test [10] was “inactive” each time. For the same compound, the max response in [9] (setting [17]) stood at 19.1%; in [9] (setting [18]) it was 21.6%.

Consider `Cc1noc(C)c1C(=O)N1CCC2(CCN(Cc3cc(C(F)(F)F)cc(C(F)(F)F)c3)CC2)CC1`, for which the Potency is > 11.4 µM (inactive) in test [1] and > 46 µM (inactive) in [6]. Moreover, the activity change, negative = inhibition in [2] is -3.69% (inactive); in test [4], -22.4% (inactive); in test [9], 2.45% (inactive). For the same compound, the Potency result in [3], in test [7] and in test [10] was “inactive” throughout. For the same compound, in test [5], the activity, negative = inhibition is -0.996% (inactive). The values for the max response in [9] (setting [17]) and in test [9] (setting [18]) were -5.2% and -1.09%, respectively.

For `Cc1nc2cnc(N(C)C)nc2n(Cc2ccc(F)cc2)c1=O`, the Potency was > 11.4 µM (inactive) in [1]; 2 µM (active) in [3]; > 9.22 µM (inactive) in test [12]; > 46 µM (inactive) in [6]; 0.0251 µM (active) in test [8]; 1.58 µM (active) in test [16]. Besides, the values for the activity change, negative = inhibition in test [2], in test [4] and in [9] were 3.79% (inactive), 1.01% (inactive) and 5.88% (inactive), respectively. Besides, the result in test [13] was inactive. The Potency entry in test [14], in test [15] and in test [10] was “inactive” throughout. The max response in [9] (setting [17]) turned out to be 15%; in [9] (setting [18]), 21.5%.

On to `O=C(Nc1ccccc1)N1CC2(CCN(C(=O)c3ccco3)CC2)C1`, for which, in test [1], the Potency is > 11.4 µM (inactive). The values for the activity change, negative = inhibition in test [2], in test [4] and in test [9] were -2% (inactive), 3.9% (inactive) and 5.54% (inactive), respectively. The Potency entry in test [3], in test [7] and in test [10] was “inactive” each time. In addition, the activity, negative = inhibition in test [5] was 4.13% (inactive). Moreover, in test [13], the result was inactive. Moreover, the figures for the max response in test [9] (setting [17]) and in test [9] (setting [18]) were 21.9% and 27.1%, respectively.

The values above are taken from PubChem BioAssay (NCATS).
